Consider 9 molecules from PubChem BioAssay (Tox21).

A short description of assay [1]: qHTS assay for small molecules that induce genotoxicity in human embryonic kidney cells expressing luciferase-tagged ATAD5 (AID 651632). Further: nearly all actives have a fitted effect of over 15% in size. Summed up:
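Test compounds were delivered by pin tool onto HEK293T reporter cells (2,000/well) expressing ATAD5 fused to luciferase. After 16 hr at 37C, 5% CO2, Amplite was added for 30 min at room temperature and luminescence was measured.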
On the technique in general: Quantitative high-throughput screening tests each substance at several concentrations.

Assay [2] can be described thus: qHTS assay for small molecules that induce genotoxicity in human embryonic kidney cells expressing luciferase-tagged ATAD5 - cell viability (AID 651634; calls by dose curve; further: nearly all actives have a fitted effect of over 25% in size; further: potency means the concentration at half of the fitted maximal effect). Summed up: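 Quantitative high-throughput format. HEK293T cells expressing ATAD5 fused to luciferase were plated at 2,000 cells/well and treated 15.5 hr with compound versus DMSO. Viability was determined by fluorescent live-cell protease substrate, 30 min at 37C.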

Assay [3] can be described thus: qHTS assay for small molecule disruptors of the mitochondrial membrane potential - cell viability (AID 720634; calls by dose curve; further: nearly all actives have a fitted effect of over 20% in size; further: potency means the concentration at half of the fitted maximal effect). In a few lines:
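Same-well counter-screen: following the MMP dye addition, CellTiter-Glo was added to 1 hr compound-treated HepG2 cells and luminescence read after 30 min at room temperature.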

Assay [4] can be described thus: qHTS assay for small molecule disruptors of the mitochondrial membrane potential (AID 720635). Further: potency means the concentration at half of the fitted maximal effect. Summed up: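 Mitochondrial membrane potential tracked with Mito-MPS dye, red aggregates (ex 540/em 590 nm) against green monomers (ex 490/em 535 nm). Compound treatment 1 hr at 37C, dye 30 min in HepG2.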
Assay [5] is described as follows: qHTS assay to test for compound auto fluorescence at 590 nm (red) in HepG2 cells (AID 720674). In a few lines: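 1 hr compound incubation on HepG2 cells, 37 C, 5% CO2; plate read ex 540 nm / em 590 nm; intensities reported as Rose Bengal sodium equivalents.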
The nature of assay [6]: qHTS assay to test for compound auto fluorescence at 535 nm (green) in HepG2 cells (AID 720675).
The nature of assay [7]: qHTS assay to test for compound auto fluorescence at 460 nm (blue) in HEK293 cells (AID 720678). In a few lines:
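Cells were seeded and left to adhere for 4-5 hr at 37C. Compounds were then pin-transferred. After an overnight incubation at 37C under 5% CO2, intrinsic fluorescence at 405/460 nm was measured and referenced to triamterene.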

Assay [8] is described as follows: qHTS assay to test for compound auto fluorescence at 590 nm (red) in HEK293 cells (AID 720679). In a few lines:
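Each well held 2,000 HEK293 cells in medium containing 10% dialyzed FBS. Following 4-5 hr attachment at 37C, 23 nL test compound or DMSO was added; plates sat overnight, and red fluorescence (540/590nm) was recorded.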

Assay [9] in a line: qHTS assay to test for compound auto fluorescence at 535 nm (green) in HEK293 cells (AID 720680).
A short description of assay [10]: qHTS assay to test for compound auto fluorescence at 460 nm (blue) in HEK293 cell free culture (AID 720681). Summed up: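 Blue fluorescence (Ex 405/Em 460 nm, triamterene-equivalent) was read immediately after pin transfer of compound or DMSO into medium (DMEM, 10% FBS) without cells.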
Assay [11] is described as follows: qHTS assay to test for compound auto fluorescence at 535 nm (green) in HEK293 cell free culture (AID 720682). Summed up: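 Intrinsic compound fluorescence is measured in culture medium containing 10% FBS, with excitation at 485 nm and detection at 535 nm, referenced to fluorescein.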
Assay [12] is described as follows: qHTS assay to test for compound auto fluorescence at 590 nm (red) in HEK293 cell free culture (AID 720683). In a few lines:
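Red-channel autofluorescence of compounds in culture medium (DMEM, 10% FBS), no cells, measured at 540/590 nm. Rose Bengal sodium is the reference fluorophore for equivalence.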

A short description of assay [13]: qHTS assay to test for compound auto fluorescence at 590 nm (red) in HepG2 cell free culture (AID 720684). Summed up:
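No cells present: MEM + 10% FBS only. Compound pinned in, red label read (540/590 nm). Activity = fluorescence equivalent to Rose Bengal sodium.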

Assay [14] is described as follows: qHTS assay to test for compound auto fluorescence at 460 nm (blue) in HepG2 cell free culture (AID 720685). In a few lines: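 Cell-free plates of MEM plus 10% FBS received 23 nL compound or DMSO vehicle; blue-channel (405/460 nm) intensity scored against triamterene as reference fluorophore.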
Assay [15] in a line: qHTS assay to test for compound auto fluorescence at 535 nm (green) in HepG2 cell free culture (AID 720686).
A short description of assay [16]: qHTS assay to test for compound auto fluorescence at 460 nm (blue) in HepG2 cells (AID 720687). Summed up: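 Blue-channel autofluorescence (Ex/Em 405/460 nm, triamterene-equivalent) was measured after 1 hr compound exposure at 37 C, 5% CO2. Cells were HepG2, plated overnight at 37 C in MEM plus 10% FBS.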
The target in assay [17] is Glucocorticoid receptor (Homo sapiens) (UniProt P04150). In words: qHTS assay to identify small molecule agonists of the glucocorticoid receptor (GR) signaling pathway (AID 720691; active means well fitted activation curve with a large enough effect in the signal ratio in the repeat runs, not every such curve was filed as active; the % refers to the signal ratio). Summed up: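 A HeLa cervical cancer line expressing GR and a glucocorticoid response element-driven beta-lactamase gene is treated with compounds for 18 h; LiveBLAzer B/G FRET substrate is then applied and fluorescence read.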
Sequence of Glucocorticoid receptor (Homo sapiens) (P04150 whole entry, looked up): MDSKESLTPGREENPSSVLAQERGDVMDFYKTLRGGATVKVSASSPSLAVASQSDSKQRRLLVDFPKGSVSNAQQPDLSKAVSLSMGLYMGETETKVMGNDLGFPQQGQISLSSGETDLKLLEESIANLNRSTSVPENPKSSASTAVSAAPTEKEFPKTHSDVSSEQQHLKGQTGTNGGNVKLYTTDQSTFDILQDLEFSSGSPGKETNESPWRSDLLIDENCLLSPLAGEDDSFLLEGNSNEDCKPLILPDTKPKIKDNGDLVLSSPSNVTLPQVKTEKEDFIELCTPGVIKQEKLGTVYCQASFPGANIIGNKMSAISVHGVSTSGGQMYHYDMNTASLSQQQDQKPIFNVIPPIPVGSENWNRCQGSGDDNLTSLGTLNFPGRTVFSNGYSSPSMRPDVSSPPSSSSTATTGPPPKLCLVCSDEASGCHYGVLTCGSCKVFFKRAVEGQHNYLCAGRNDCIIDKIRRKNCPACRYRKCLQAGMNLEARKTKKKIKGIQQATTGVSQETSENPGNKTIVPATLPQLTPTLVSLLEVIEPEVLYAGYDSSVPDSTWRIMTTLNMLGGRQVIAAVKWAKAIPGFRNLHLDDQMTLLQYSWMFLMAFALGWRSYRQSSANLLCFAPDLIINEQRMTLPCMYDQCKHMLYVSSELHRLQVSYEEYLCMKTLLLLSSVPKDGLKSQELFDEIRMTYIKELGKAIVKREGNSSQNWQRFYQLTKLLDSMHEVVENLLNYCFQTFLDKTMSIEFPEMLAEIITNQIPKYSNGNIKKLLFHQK

The target is the same in assay [18]. In words: qHTS assay to identify small molecule antagonists of the glucocorticoid receptor (GR) signaling pathway (AID 720692; active means well fitted inhibition curve with a large enough effect in the signal ratio in the repeat runs, not every such curve was filed as active; the % refers to the signal ratio). Summed up:
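GRE-bla HeLa line, dex-stimulated (5 nM final). Compound exposure 18 h, 37 C. Beta-lactamase FRET read after 2 h RT substrate.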

A short description of assay [19]: qHTS assay for small molecule agonists of the p53 signaling pathway - cell viability (AID 651633; calls by dose curve; further: nearly all actives have a fitted effect of over 30% in size; further: potency means the concentration at half of the fitted maximal effect). In a few lines:
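Viability counter-read: CellTiter-Glo luminescence (30 min, room temperature) in the same p53RE-bla plates. These plates had been exposed to compounds for 16 h at 37 C.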

Several values for one entry are separate records, joined by “and”; a condition that tells them apart may be missing. Equal values may be shown once. Values without a mark were called inactive. Inconclusive results are not listed. Activity calls are given as the source filed them. Unless noted, the call rests on the fitted dose curve; in most records, active means well fitted curve in the direction sought with a large enough effect in the repeat runs; inconclusive means weak or mixed curves; inactive means no such curve, though single readings can be large; an effect the other way counts as inactive or inconclusive.

Regarding `C=CCN1C[C@H](C)N([C@H](c2ccc(C(=O)N(CC)CC)cc2)c2cccc(OC)c2)C[C@H]1C`, the Potency result in assay [1], in assay [2], in assay [3], in assay [4], in assay [17] and in assay [18] was “inactive” in each case. The molecule was called inactive in [5], in assay [6], in [7], in [8], in assay [9] and in [10]. Besides, the call in [11], in assay [12], in assay [13], in assay [14], in [15] and in [16] was inactive.

In the case of `C[CH2][Hg][S]c1ccccc1C(=O)O`, the Potency is 3.35 µM (active) and 2.43 µM (active) in assay [19]; 11.9 µM (active) and 27.3 µM (active) in assay [2]; 13.3 µM (active) and 15.4 µM (active) in [3]; 11.9 µM (active) and 15.4 µM (active) in [4]. Also, the molecule was called inactive in assay [5], in assay [6], in assay [7], in assay [8], in assay [9] and in [10]. For the same molecule, the call in [11], in assay [12], in assay [13], in assay [14], in assay [15] and in assay [16] was inactive.

In the case of `NNCCO`, the Potency entry in [1] and in assay [2] was “inactive” each time. In addition, the molecule was classed as inactive in assay [5], in [6], in assay [7], in assay [8], in [9] and in [10]. In addition, the molecule was classed as inactive in [11], in [12], in [13], in assay [14] and in assay [16].

As to `CN1C[C@H](C(=O)N[C@]2(C)O[C@@]3(O)[C@@H]4CCCN4C(=O)[C@H](Cc4ccccc4)N3C2=O)C=C2c3cccc4[nH]cc(c34)C[C@H]21`, the Potency entry in [19], in assay [3] and in assay [17] was “inactive” throughout. In assay [4], the Potency is 4.22 µM (active) and 9.73 µM (active) and 18 µM (active). The call in [5], in assay [6], in assay [7], in assay [8], in assay [9] and in assay [10] was inactive. Further, the outcome in assay [11], in [12], in assay [13], in assay [14], in assay [15] and in assay [16] was inactive.

With `CCCN(CCOc1c(Cl)cc(Cl)cc1Cl)C(=O)n1ccnc1`, the Potency result in assay [19], in assay [2] and in [17] was “inactive” in each case. Further, the result in [5], in [6], in [7], in [8], in [9] and in [10] was inactive. Moreover, the call in assay [11], in [12], in [13], in [14] and in assay [16] was inactive.

Regarding `C[C@]12C=CC3=C4CCC(=O)C=C4CC[C@H]3[C@@H]1CC[C@@H]2O`, the Potency entry in assay [2] and in [3] was “inactive” in each case. Moreover, the call in assay [5], in assay [6], in assay [8], in [9], in [11] and in [12] was inactive. The molecule was classed as inactive in assay [13] and in assay [15].

In the case of `CCC(C)(C)O`, the Potency result in assay [1], in assay [2], in [3] and in assay [17] was “inactive” throughout. The call in [5], in assay [6], in [7], in [8], in [9] and in assay [10] was inactive. The outcome in [11], in assay [12], in [13], in [14] and in [16] was inactive.

As for `O=C(O)CCCOc1ccc(Cl)cc1Cl`, the Potency entry in assay [3] was “inactive”. Further, the outcome in [5], in assay [6], in assay [7], in assay [8], in assay [9] and in assay [10] was inactive. The outcome in assay [11], in [12], in assay [13], in assay [14], in assay [15] and in assay [16] was inactive.

Take `O=C(O)C(O)C(O)C(=O)O` (stereo not given): the Potency result in assay [1], in assay [2] and in assay [3] was “inactive” throughout. Further, the molecule was called inactive in assay [5], in assay [6], in assay [7], in assay [8], in [9] and in assay [10]. The call in assay [11], in assay [12], in assay [13], in assay [14], in assay [15] and in assay [16] was inactive.
